This passage reports Potency results from PubChem BioAssay (NCATS).

Records with an inconclusive call do not appear. The source made the active and inactive calls. Calls follow the shape of the dose curve; as a rule, active = well fitted curve in the direction sought with a large enough effect; inconclusive = small, poorly fitted or top-dose-only effect, or another doubt; inactive = no such curve, though single readings can be large; an effect the other way counts as inactive or inconclusive.

The nature of assay [1]: Quantitative High-Throughput drug screen in 47 multiple myeloma cell lines against the NCATS MIPE library collection: KMM1_JCRB cell viability assay (AID 1918960). Also: nearly all actives have a fitted effect of over 30% in size. Also: potency is read from the fitted curve at half-maximal effect. Put shortly:
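Here, 48 h treatment with MIPE 4.0 agents at 37 °C preceded an ATP luminescence read. Plating density was 500 cells per well.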

Assay [2] is described as follows: Quantitative High-Throughput drug screen in 47 multiple myeloma cell lines against the NCATS MIPE library collection: JIM1_ECACC cell viability assay (AID 1918964; also: potency is read from the fitted curve at half-maximal effect). Put shortly: (§1)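 Inhibition of cell viability is measured here. Each line was plated at 500 cells per well, treated with MIPE 4.0 drugs, kept 48 hours at 37C, then assayed for ATP content by CellTiter-Glo luminescence.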

The nature of assay [3]: Quantitative High-Throughput drug screen in 47 multiple myeloma cell lines against the NCATS MIPE library collection: INA6_PLB cell viability assay (AID 1918965; also: nearly all actives have a fitted effect of over 55% in size; also: potency is read from the fitted curve at half-maximal effect). The essentials: (§2)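 We plated 500 myeloma cells per well, pinned in MIPE 4.0 compounds, and incubated for 48 hours at 37C. ATP was then quantified with CellTiter-Glo, with DMSO and media-only wells defining 100% and 0%.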

A short description of assay [4]: Quantitative High-Throughput drug screen in 47 multiple myeloma cell lines against the NCATS MIPE library collection: KMS12BM_JCRB cell viability assay (AID 1918971). Also: nearly all actives have a fitted effect of over 35% in size. Also: potency is read from the fitted curve at half-maximal effect. Put shortly:
(§3)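 CellTiter-Glo luminescence (ATP) after 48 h compound exposure, 37C/5% CO2; 500 cells/well; MIPE 4.0 approved/investigational drugs pinned in; DMSO = 100%, media only = 0% viability.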

Assay [5] in a line: Quantitative High-Throughput drug screen in 47 multiple myeloma cell lines against the NCATS MIPE library collection: KMS26_JCRB cell viability assay (AID 1918975). Also: potency is read from the fitted curve at half-maximal effect; nearly all actives have a fitted effect of over 45% in size. The essentials: as §3
Assay [6] is described as follows: Quantitative High-Throughput drug screen in 47 multiple myeloma cell lines against the NCATS MIPE library collection: KHM11_PLB cell viability assay (AID 1918962). Also: nearly all actives have a fitted effect of over 35% in size. Also: potency is read from the fitted curve at half-maximal effect. The essentials:
(§4)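 Primary qHTS used for cherry-picking: cells at 500/well, library compounds for 48 h (37C, 5% CO2), luminescent ATP assay.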

The nature of assay [7]: Quantitative High-Throughput drug screen in 47 multiple myeloma cell lines against the NCATS MIPE library collection: JIM3_ECACC cell viability assay (AID 1918963; also: nearly all actives have a fitted effect of over 35% in size; also: potency is read from the fitted curve at half-maximal effect). Put shortly: as §4
A short description of assay [8]: Quantitative High-Throughput drug screen in 47 multiple myeloma cell lines against the NCATS MIPE library collection: H1112_PLB cell viability assay (AID 1918967; also: nearly all actives have a fitted effect of over 30% in size; also: potency is read from the fitted curve at half-maximal effect). Put shortly:
as §1

Assay [9] can be described thus: Quantitative High-Throughput drug screen in 47 multiple myeloma cell lines against the NCATS MIPE library collection: Karpas25_ECACC cell viability assay (AID 1918968; also: nearly all actives have a fitted effect of over 35% in size; also: potency is read from the fitted curve at half-maximal effect). Put shortly: as §1
The nature of assay [10]: Quantitative High-Throughput drug screen in 47 multiple myeloma cell lines against the NCATS MIPE library collection: KMS27_JCRB cell viability assay (AID 1918970). Also: nearly all actives have a fitted effect of over 30% in size. Also: potency is read from the fitted curve at half-maximal effect. To be noted: KMS27 myeloma cells, CellTiter-Glo ATP viability, 48 h; viability (% of DMSO): at 45.8 µM (top of the series). The essentials: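 Each line is seeded at 500 cells per well and treated with library compounds for 48 hours under 37 °C, 5% CO2. CellTiter-Glo is then added for 5 min at room temperature before median relative luminescence is recorded.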
A general note: Cellular ATP, detected with luciferase, serves as a proxy for viable cell number.

Assay [11] can be described thus: Quantitative High-Throughput drug screen in 47 multiple myeloma cell lines against the NCATS MIPE library collection: KMS12PE_JCRB cell viability assay (AID 1918972). Also: nearly all actives have a fitted effect of over 30% in size. Also: potency is read from the fitted curve at half-maximal effect. The essentials: as §2
Assay [12] in a line: Quantitative High-Throughput drug screen in 47 multiple myeloma cell lines against the NCATS MIPE library collection: MOLP8_DSMZ cell viability assay (AID 1918977). Also: nearly all actives have a fitted effect of over 45% in size. Also: potency is read from the fitted curve at half-maximal effect. Put shortly:
(§5)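 Plated at 500 cells per well, myeloma lines received MIPE 4.0 compounds by pin tool. Following 48 h culture at 37 °C, CellTiter-Glo luminescence gave viability relative to DMSO and media-only controls.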

The nature of assay [13]: Quantitative High-Throughput drug screen in 47 multiple myeloma cell lines against the NCATS MIPE library collection: NCIH929_DSMZ cell viability assay (AID 1918978). Also: nearly all actives have a fitted effect of over 35% in size. Also: potency is read from the fitted curve at half-maximal effect. Put shortly: as §5
Assay [14] in a line: Quantitative High-Throughput drug screen in 47 multiple myeloma cell lines against the NCATS MIPE library collection: OCIMY1_PLB cell viability assay (AID 1918979). Also: nearly all actives have a fitted effect of over 35% in size. Also: potency is read from the fitted curve at half-maximal effect. The essentials: as §5
A short description of assay [15]: Quantitative High-Throughput drug screen in 47 multiple myeloma cell lines against the NCATS MIPE library collection: KMS20_JCRB cell viability assay (AID 1918973). Also: nearly all actives have a fitted effect of over 45% in size. Also: potency is read from the fitted curve at half-maximal effect. The essentials:
as §1

Assay [16] can be described thus: Quantitative High-Throughput drug screen in 47 multiple myeloma cell lines against the NCATS MIPE library collection: MMM1_PLB cell viability assay (AID 1918976). Also: nearly all actives have a fitted effect of over 35% in size. Also: potency is read from the fitted curve at half-maximal effect. Put shortly: as §5
The nature of assay [17]: Quantitative High-Throughput drug screen in 47 multiple myeloma cell lines against the NCATS MIPE library collection: Karpas620_DSMZ cell viability assay (AID 1918959). Also: nearly all actives have a fitted effect of over 30% in size. Also: potency is read from the fitted curve at half-maximal effect. Put shortly: as §4
The nature of assay [18]: Quantitative High-Throughput drug screen in 47 multiple myeloma cell lines against the NCATS MIPE library collection: JJN3_DSMZ cell viability assay (AID 1918966; also: potency is read from the fitted curve at half-maximal effect; nearly all actives have a fitted effect of over 50% in size). The essentials: as §1
Assay [19] is described as follows: Quantitative High-Throughput drug screen in 47 multiple myeloma cell lines against the NCATS MIPE library collection: KMS21BM_JCRB cell viability assay (AID 1918974). Also: potency is read from the fitted curve at half-maximal effect. Particulars: ATP luminescence, 48 h; viability: at 45.8 µM (top of the series). Put shortly:
as §1

The nature of assay [20]: Quantitative High-Throughput drug screen in 47 multiple myeloma cell lines against the NCATS MIPE library collection: Karpas417_ECACC cell viability assay (AID 1918961). Particulars: Karpas417 myeloma viability, CellTiter-Glo ATP luminescence, 48 h; viability (% of DMSO): at 45.8 µM (top of the series). Put shortly: as §2

`CCCCCN=C(N)NN=Cc1c[nH]c2ccc(OC)cc12`: the Potency was 3.32 µM (active) in assay [1]; 1.48 µM (active) in assay [2]; 0.526 µM (active) in assay [3]; 6.62 µM (active) in assay [4]; 10.5 µM (active) in assay [5].
For the compound `CCCNS(=O)(=O)Nc1ncnc(OCCOc2ncc(Br)cn2)c1-c1ccc(Br)cc1`, the Potency entry in assay [1], in assay [6], in assay [7], in [2], in assay [3] and in assay [8] was “inactive” throughout. The Potency entry in [9], in assay [10], in assay [4], in assay [11], in [12] and in assay [13] was “inactive” throughout. Besides, the Potency entry in assay [14] was “inactive”.
With `N#CC(=C(O)c1ccc(Cl)cc1Cl)c1nc2cc(Cl)ccc2c(=O)[nH]1`, the Potency result in [1], in [6], in assay [7], in assay [3], in assay [10] and in assay [4] was “inactive” throughout. The Potency result in assay [11], in assay [15], in assay [16], in assay [12] and in assay [13] was “inactive” in each case.
With `C=CC(=O)Nc1cc(NC(=O)c2ccc(C)c(NC(=O)c3ccno3)c2)cc(C(F)(F)F)c1`, the Potency in assay [17] was 8.33 µM (active); in [3], 16.6 µM (active); in assay [18], 18.7 µM (active); in assay [8] it was 18.7 µM (active); in assay [9] it was 14.8 µM (active); in assay [4], 23.5 µM (active). For the same compound, the Potency in assay [11] was 8.33 µM (active); in assay [5] it was 18.7 µM (active); in [16], 20.9 µM (active); in assay [12] it was 18.7 µM (active).
With `CCOc1cc2ncc(C#N)c(Nc3ccc(OCc4ccccn4)c(Cl)c3)c2cc1NC(=O)C=CCN(C)C`, the Potency in assay [1] was 0.935 µM (active); in assay [6], 0.935 µM (active); in assay [2], 0.418 µM (active); in [3], 0.264 µM (active); in [10], 0.264 µM (active); in assay [4], 5.26 µM (active). In addition, the Potency in [11] is 0.264 µM (active); in assay [15], 0.935 µM (active); in assay [5] it was 18.7 µM (active); in assay [13], 0.833 µM (active).
For `CC(C)c1cnn2c(NCc3ccccc3)cc(NCCCCCCN)nc12`, the Potency in assay [1] is 16.6 µM (active); in assay [7] it was 20.9 µM (active); in assay [3], 26.4 µM (active); in [18], 23.5 µM (active); in assay [10], 18.7 µM (active); in assay [4] it was 26.4 µM (active). Also, the Potency was 18.7 µM (active) in assay [11], 23.5 µM (active) in [19], 14.8 µM (active) in [5] and 18.7 µM (active) in assay [16].
Regarding `COC(=O)C=CC(=O)OC`, the Potency result in assay [17], in assay [4] and in assay [11] was “inactive” throughout. Besides, the Potency in assay [3] was 18.7 µM (active); in assay [9] it was 1.48 µM (active); in [15], 2.64 µM (active); in assay [13] it was 0.264 µM (active).
`COc1cc2c(cc1O)CCC1C2CC[C@@]2(C)C1CC[C@@H]2O` (stereo partly specified): the Potency result in assay [20] is “inactive”. For the same compound, the Potency in [7] is 1.32 µM (active); in [3], 1.66 µM (active); in assay [18] it was 8.33 µM (active); in assay [9] it was 2.96 µM (active); in assay [4] it was 1.18 µM (active); in assay [5], 3.72 µM (active). In addition, the Potency in [16] is 6.62 µM (active); in assay [13], 7.43 µM (active); in [14], 3.32 µM (active).
